Bioassay records from PubChem BioAssay.
Only some compounds are listed: those with a hit (about 3.7% of all), similar ones and a draw of the others.
TCR activator – T cell receptor activation; Potency, µM (titrated, usually from 9.22 µM), inactives show top-dose activation of IL-2 secretion, hits mostly activators; 330,000 tested, under 10 active; AID 504894; primary human leukocytes, anti-CD3, IL-2 HTRF, 48 h; note: % of control where 0% means no effect
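1) Mix primary human leukocytes, a-CD3 beads and compound. 2) Incubate 48 hr. 3) Add HTRF IL-2 reagents (a-IL-2-K, a-IL-2-d2).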
PI5P4K alpha inh – blocks human PI5P4K alpha kinase activity; AID 652105; 1.2% of 330,000 active; PI5P4Kalpha enzyme, ADP-Glo luminescence, 60 min; active compounds read low; max response, %; active = max response of -50% or lower; inconclusive = between -30% and -50%; inactive = -30% or higher; note: value at the top dose of about 77 µM; % is set by controls: 0 for no effect and ±100 for the full control effect
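Single end-point luminescence (ADP-Glo) quantified ADP from PI5P4Kalpha turnover; ATP 5 microM final, 1 h at RT, 0.1% CHAPS and 0.28 mM EGTA in HEPES pH 7.4.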
PLK1 PBD block – PLK1 (human) polo-box domain binding inhibition | AID 720504 | Plk1 PBD binding of FITC phosphopeptide, fluorescence polarization | 2.8% of 360,000 active | Potency, µM, without a hit: max response, negative = inhibition, actives largely listed as inhibitors; note: potency is the fitted concentration of half-maximal effect; series mostly up to about 57 µM; % is set by controls: 0 for no effect and ±100 for the full control effect; nearly all actives have a fitted effect of over 65% in size
FEN1 inh – human FEN1 inhibition | P39748 | Recombinant FEN1 flap cleavage, fluorescence, 15 min | Potency, µM (series often up to 114 µM), inactives show top-dose activity change, negative = inhibition, hits mostly inhibitors | 0.35% of 390,000 active | AID 588795; note: potency is the fitted concentration of half-maximal effect; % is set by controls: 0 for no effect and ±100 for the full control effect; nearly all actives have a fitted effect of over 65% in size
Target sequence (P39748 whole entry, looked up): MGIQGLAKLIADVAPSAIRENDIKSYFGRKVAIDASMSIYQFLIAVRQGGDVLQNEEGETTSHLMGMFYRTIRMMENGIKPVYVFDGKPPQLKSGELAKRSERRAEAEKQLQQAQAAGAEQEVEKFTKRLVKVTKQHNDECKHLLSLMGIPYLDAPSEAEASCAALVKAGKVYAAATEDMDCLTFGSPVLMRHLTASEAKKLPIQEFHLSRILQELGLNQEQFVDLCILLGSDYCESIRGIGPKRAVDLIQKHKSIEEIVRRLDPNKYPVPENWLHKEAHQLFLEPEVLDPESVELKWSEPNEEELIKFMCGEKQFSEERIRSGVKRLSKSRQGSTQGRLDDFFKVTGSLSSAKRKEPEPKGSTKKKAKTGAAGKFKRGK
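Recombinant FEN1 (10 nM) was preincubated with pin-transferred compounds for 15 min at room temperature, then flap DNA substrate (50 nM final) was added. Plates were read at 0 and 15 min, and normalized concentration–response data were fitted to a four-parameter Hill equation.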
VDR inhibitor – vitamin D3 receptor (human) inhibition | VDR-SRC2-3 peptide fluorescence polarization, 2 h | 0.93% of 400,000 active | Potency, µM, without a hit: max response, negative = inhibition, most hits filed as inhibitors | AID 504847; note: potency is the fitted concentration of half-maximal effect; % is set by controls: 0 for no effect and ±100 for the full control effect
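Signal is fluorescence polarization, reporting how far test compounds block the interaction of VDR with the SRC2-3 coregulator peptide after a 2 h room-temperature incubation.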
WRN helicase inh – WRN helicase (human) inhibition | Q14191 | 0.46% of 360,000 active | AID 651768 | Potency, µM (titrated, usually from 114 µM), without a hit: at the top dose activity change, negative = inhibition, usual class: inhibitors | WRN helicase unwinding, fluorescent forked duplex, kinetic; note: potency is the fitted concentration of half-maximal effect; % is set by controls: 0 for no effect and ±100 for the full control effect; nearly all actives have a fitted effect of over 55% in size
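WRN at 20 nM final was preincubated with compound for 15 min at room temperature; reaction started with 100 nM forked duplex oligonucleotide carrying fluorophore and quencher plus 2 mM ATP (final). Unwinding followed kinetically by red fluorescence (ex 525/em 598 nm).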
Starred values were filed as active, the others as inactive; [ ] = dose if it differs, or a comment. Unless noted, calls come from the whole dose curve; as a rule, active = well fitted curve in the direction sought with a large enough effect; inconclusive = small, poorly fitted or top-dose-only effect, or another doubt; inactive = no such curve, though single readings can be large; an effect the other way counts as inactive or inconclusive.

How did Cc1ccc2c(c1)ncc[n+]2CC(=O)c1ccc(F)cc1 do in these assays?
FEN1 inh: -20%

What do the screens show for `N#C/C(=C/c1cn(Cc2ccc(F)cc2)c2ccccc12)C(=O)Nc1cccc(Cl)c1`?
FEN1 inh: 89µM*; VDR inhibitor: -19%

How did CCOc1ccc(-c2nn(-c3ccccc3)cc2/C=C2\SC(=S)N(Cc3ccco3)C2=O)cc1 do in these assays?
TCR activator: -3%[46.1 µM]; PI5P4K alpha inh: 5; PLK1 PBD block: -18%; FEN1 inh: -3%; VDR inhibitor: -8%; WRN helicase inh: -2%

What do the screens show for `CN(Cc1ccco1)c1ccnc(-c2cccc(C#N)c2)n1`?
VDR inhibitor: 35µM*

How did CC(=O)Nc1ccc(Nc2c3c4c(cccc4n(C)c2=O)C(=O)c2ccccc2-3)cc1 do in these assays?
TCR activator: 0%[46.1 µM]; PI5P4K alpha inh: 5; PLK1 PBD block: 6.7µM*; FEN1 inh: 2%; VDR inhibitor: 11%; WRN helicase inh: -29%[57.1 µM]

What do the screens show for `COc1cccc(-c2ccc3ncnc(NCCN4CCOCC4)c3c2)c1`?
VDR inhibitor: 4%

Results for Cc1cnc(NC(=O)CCNC(=O)c2ccc([N+](=O)[O-])cc2)s1 ?
TCR activator: -13%; PI5P4K alpha inh: -2; PLK1 PBD block: 27µM*; FEN1 inh: 0%; VDR inhibitor: -19%; WRN helicase inh: 10%

What do the screens show for `CC(=O)c1c(C)oc2c(Cl)cc(NS(=O)(=O)c3cc(C)c(C)cc3C)cc12`?
FEN1 inh: inconclusive; VDR inhibitor: 2%

What do the screens show for `CN(Cc1ccco1)c1ccnc(-c2ccoc2)n1`?
VDR inhibitor: 45µM*

Results for C=CC[n+]1cccc2cc(Br)ccc21 ?
FEN1 inh: -2%

Results for O=C(CCCN1C(=O)/C(=C/c2cccs2)SC1=S)NNC(=O)c1ccccc1O ?
TCR activator: 0%[46.1 µM]; PI5P4K alpha inh: -16; PLK1 PBD block: -11%; FEN1 inh: -3%; VDR inhibitor: -8%; WRN helicase inh: -9%

How did CCOc1cc(C2NC(=O)c3c(sc4c3CCN(C)C4)N2)ccc1OC(=O)c1ccccc1Cl (configuration not stated) do in these assays?
FEN1 inh: 89µM*; VDR inhibitor: 14%

What do the screens show for `O=C(COc1ccc(F)cc1)N(Cc1cccc(Br)c1)C1CCS(=O)(=O)C1` (configuration not stated)?
TCR activator: -2%; PI5P4K alpha inh: -23; PLK1 PBD block: 24µM*; FEN1 inh: 7%; VDR inhibitor: inconclusive; WRN helicase inh: -8%

How did COc1cccc(F)c1C(C[N+](=O)[O-])c1c(N)n(C)c(=O)n(C)c1=O (configuration not stated) do in these assays?
TCR activator: 2%; PI5P4K alpha inh: -2; PLK1 PBD block: -2%; FEN1 inh: 17%; VDR inhibitor: 79µM*; WRN helicase inh: -5%

Results for COc1ccc(OC)c(NC(=S)NCC(c2cccnc2)N2CCOCC2)c1 (configuration not stated) ?
TCR activator: -3%; PI5P4K alpha inh: -5; PLK1 PBD block: 15µM*; FEN1 inh: -3%; VDR inhibitor: -18%; WRN helicase inh: 3%

Results for N#CN=C1SCCS1 ?
TCR activator: -1%; PI5P4K alpha inh: -54*; PLK1 PBD block: 3.4µM*; FEN1 inh: 0%; VDR inhibitor: -30%; WRN helicase inh: inconclusive

How did CCOC(=O)c1c(NC(=O)c2cc(-c3ccc(Br)cc3)on2)sc(C)c1C do in these assays?
FEN1 inh: -12%; VDR inhibitor: 79µM*

What do the screens show for `Cc1cccc(NC(=O)CN2C(=O)S/C(=C\C(=O)Nc3ccc(Cl)cc3)C2=O)c1`?
TCR activator: 5%[46.1 µM]; PI5P4K alpha inh: -14; PLK1 PBD block: -8%; FEN1 inh: 4%; VDR inhibitor: 6%; WRN helicase inh: -11%

What do the screens show for `O=C(CSc1n[nH]c(=O)[nH]c1=O)N/N=C/C=C/c1ccccc1`?
TCR activator: 3%; PI5P4K alpha inh: -12; PLK1 PBD block: -2%; FEN1 inh: 2%; VDR inhibitor: -6%; WRN helicase inh: -1%

Results for CC(=O)c1ccc(NC(=O)C(C)n2c3ccccc3c3nc(=O)cc(C)n32)cc1 (configuration not stated) ?
TCR activator: -11%; PI5P4K alpha inh: 1; PLK1 PBD block: -6%; FEN1 inh: -11%; VDR inhibitor: -18%; WRN helicase inh: 7%

What do the screens show for `O=c1c(Cl)c(Cl)cnn1Cc1nnc(-c2ccccc2Br)o1`?
TCR activator: 3%; PI5P4K alpha inh: -57*; PLK1 PBD block: inconclusive; FEN1 inh: 12%; VDR inhibitor: inconclusive; WRN helicase inh: -35%[57.1 µM]

Results for O=C(N/N=C\c1c[nH]c2ccccc12)c1ccc(O)cc1 ?
TCR activator: 3%; PI5P4K alpha inh: -73*; PLK1 PBD block: -19%; FEN1 inh: -10%; VDR inhibitor: 2%; WRN helicase inh: 0%

Results for Nc1nc(SCC(=O)Nc2ccc(Cl)cn2)n[nH]1 ?
TCR activator: -3%; PI5P4K alpha inh: 1; PLK1 PBD block: 30µM*; FEN1 inh: -10%; VDR inhibitor: -6%; WRN helicase inh: -7%[57.1 µM]

How did O=C(NCc1nc2ccccc2[nH]1)c1cccc(Cl)c1 do in these assays?
FEN1 inh: -4%; VDR inhibitor: -4%

Results for S=C(c1ccc(-c2ccc(Cl)c(Cl)c2)o1)N1CCOCC1 ?
PLK1 PBD block: 27µM*; FEN1 inh: -4%; VDR inhibitor: -4%; WRN helicase inh: -21%

How did NCCNCCNCCN do in these assays?
TCR activator: 10%; PI5P4K alpha inh: 7; PLK1 PBD block: -10%; FEN1 inh: 19%; VDR inhibitor: 10%; WRN helicase inh: 5%

How did CCOCC(=O)Nc1nnc(C2CCCCC2)s1 do in these assays?
TCR activator: 8%; PI5P4K alpha inh: -6; PLK1 PBD block: 27µM*; FEN1 inh: -3%; VDR inhibitor: inconclusive; WRN helicase inh: 7%
